# High-throughput results: PubChem BioAssay, Broad Institute
# IDE exosite inh – insulin-degrading enzyme (human) exo-site inhibition; z-score at 20 µM; P14735; purified IDE, FL-6b probe fluorescence polarization; stronger effect = lower value; AID 1259349; hit rate 6.3% among 17,000;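 active = z-score of -3 or lower, meaning strong loss of probe binding signal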;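 also: His-tagged human IDE residues 42-1019 made in E. coli with 30 nM FL-6b probe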
# Hits are given with their value; – = inactive. Only a selection was taken, and hits are over-represented in it overall.
SMILES,IDE exosite inh
COc1cccc(C#Cc2ccc([C@H]3[C@H](CO)N4C(=O)CN(C(C)=O)C[C@@H]34)cc2)c1,-5.4
COCC#Cc1ccc([C@@H]2[C@@H](CO)N3C(=O)CN(C(=O)Nc4cc(F)ccc4F)C[C@H]23)cc1,–
O=C(C1CC1)N1CC(=O)N2[C@@H](CO)[C@@H](c3ccc(-c4cccnc4)cc3)[C@@H]2C1,–
COCC#Cc1ccc([C@@H]2[C@H](CO)N3CCCCN(C(=O)NC4CCCC4)C[C@@H]23)cc1,–
COc1ccc(S(=O)(=O)Nc2ccc3c(c2)C(=O)N([C@H](C)CO)C[C@@H](C)[C@@H](CN(C)Cc2ccc(C(F)(F)F)cc2)OCCCC[C@H](C)O3)cc1,–
CCCNC(=O)N1CC(=O)N2[C@H](CO)[C@H](c3ccc(C#Cc4ccc(F)cc4)cc3)[C@@H]2C1,–
N#C[C@@H]1[C@@H](c2ccc(C#Cc3ccccc3F)cc2)[C@H](CO)N1C(=O)C1CC1,–
CCC(=O)N1C[C@H]2[C@@H](c3ccccc31)[C@H](CO)N2Cc1ccc(F)cc1,–
O=C(C[C@@H]1CC[C@@H]2NC[C@H](O)COC[C@H]2O1)NCc1ccc2c(c1)OCO2,–
O=C(c1ccc2c(c1)OCO2)N1CC(=O)N2[C@H](CO)[C@H](c3ccc(-c4ccccc4)cc3)[C@@H]2C1,–
CCCC#Cc1ccc([C@@H]2[C@H](CO)N3CCCCN(C(=O)NC4CCCC4)C[C@@H]23)cc1,-5.2
CC(C)CC#Cc1ccc([C@H]2[C@H](CO)N3C(=O)CN(C(=O)NC4CCCCC4)C[C@@H]23)cc1,–
COCC(=O)N1CC(=O)N2[C@@H](CO)[C@H](c3ccc(C#Cc4cccnc4)cc3)[C@@H]2C1,–
O=C1CN(S(=O)(=O)c2ccccc2)C[C@@H]2[C@H](c3ccc(C#CCc4ccccc4)cc3)[C@@H](CO)N12,–
COc1cccc(C#Cc2ccc([C@@H]3[C@@H](C#N)N(C(=O)C4CC4)[C@H]3CO)cc2)c1,–
COc1ccc2c3c([nH]c2c1)[C@@H](CO)N(Cc1ccccc1)CC31CN(C(=O)c2ccccn2)C1,–
O=C(c1ccncc1)N1CCCCN2[C@@H](CO)[C@H](c3ccc(-c4ccccc4)cc3)[C@@H]2C1,–
O=C1CN(S(=O)(=O)Cc2ccccc2)C[C@@H]2[C@H](c3ccc(C#Cc4ccccc4)cc3)[C@@H](CO)N12,–
Cc1cccc(-c2ccc([C@H]3[C@@H](CO)N4CCCCN(S(=O)(=O)c5ccccc5C)C[C@H]34)cc2)c1,–
O=C(NC1CCCC1)N1CC(=O)N2[C@H](CO)[C@@H](c3ccc(/C=C/c4ccccc4)cc3)[C@@H]2C1,–
CO[C@@H]1CN(C)C(=O)c2cc(NC(=O)c3cnccn3)ccc2OC[C@@H](C)NC[C@@H]1C,–
CS(=O)(=O)N1CC(=O)N2[C@H](C1)[C@H](c1ccc(C#Cc3ccccc3)cc1)[C@@H]2CO,-5.3
COc1ccccc1-c1ccccc1[C@@H]1[C@@H](CO)N(C(=O)C2CCOCC2)[C@H]1C#N,–
COc1ccc(-c2ccccc2[C@H]2[C@@H](C#N)N(C(=O)C3CCOCC3)[C@H]2CO)cc1,–
CCS(=O)(=O)N1CC(=O)N2[C@H](CO)[C@@H](c3ccc(C#Cc4cccc(F)c4)cc3)[C@H]2C1,–
SMILES,IDE exosite inh
CC(=O)N1CC(=O)N2[C@@H](CO)[C@@H](c3ccc(C#Cc4cccnc4)cc3)[C@@H]2C1,-3.9
Cc1cccc(-c2ccc([C@@H]3[C@@H](CO)N4CCCCN(Cc5ccncc5)C[C@H]34)cc2)c1,-5.02
CCCC(=O)N1CC2(C1)CN(CC1CC1)[C@@H](CO)c1[nH]c3cc(OC)ccc3c12,–
CC(C)C#Cc1ccc([C@@H]2[C@@H](CO)N(C(=O)CN(C)C)[C@H]2C#N)cc1,–
O=C(NC1CCCCC1)N1CC(=O)N2[C@H](CO)[C@@H](c3ccc(/C=C/c4ccccc4)cc3)[C@@H]2C1,-3.61
C[C@@H]1CN([C@@H](C)CO)C(=O)c2ccccc2-c2ccccc2CO[C@@H]1CN(C)Cc1ccc2c(c1)OCCN2C,–
C[C@@H]1CN([C@@H](C)CO)C(=O)c2cc(C#Cc3ccccc3)cnc2O[C@H]1CN(C)C(=O)c1ccccc1,–
CC(=O)NC[C@H]1[C@@H](c2ccc(-c3cccnc3)cc2)[C@H](CO)N1C(=O)C1CCC1,–
C[C@H]1CN([C@@H](C)CO)C(=O)c2cccc(NS(=O)(=O)c3cn(C)cn3)c2O[C@@H]1CN(C)Cc1ccc(Oc2ccccc2)cc1,–
CC(C)CC#Cc1ccc([C@@H]2[C@H]3CN(C(=O)c4cnccn4)CC(=O)N3[C@H]2CO)cc1,–
COc1ccccc1NC(=O)N1CC(=O)N2[C@@H](CO)[C@@H](c3ccc(C#CCC(C)C)cc3)[C@@H]2C1,–
O=C(Cc1ccccc1)N1CC(=O)N2[C@H](C1)[C@H](c1ccc(C3=CCCC3)cc1)[C@@H]2CO,–
CCCNC(=O)N1[C@@H]2CNC[C@H]1C2c1ccc(/C=C/c2ccccc2)cc1 (stereo not given in full),-7.5
CCN(C[C@H]1N[C@@H](CO)[C@H]1c1ccc(C2=CCCC2)cc1)C(=O)c1ccccc1,–
O=C(c1cccnc1)N1CCCCN2[C@H](C1)[C@H](c1ccc(C#Cc3ccccn3)cc1)[C@@H]2CO,-5.46
O=C(c1cnccn1)N1CC(=O)N2[C@H](CO)[C@@H](c3ccc(C4=CCCCC4)cc3)[C@H]2C1,–
N#C[C@@H]1[C@H](c2ccc(C#Cc3ccccc3F)cc2)[C@@H](CO)N1C(=O)C1CC1,–
CCCC#Cc1ccc([C@H]2[C@H]3CN(C(=O)c4ccccn4)CC(=O)N3[C@H]2CO)cc1,–
CCCNC(=O)N1CC(=O)N2[C@H](C1)[C@@H](c1ccc(-c3ccc(C)cc3)cc1)[C@@H]2CO,–
CC(C)[C@H]1COCc2cn(nn2)CCC[C@H](C)C(=O)N1,–
COc1ccc(C#Cc2ccc([C@@H]3[C@@H](CO)N4C(=O)CN(C(C)=O)C[C@@H]34)cc2)cc1,–
Cn1cnc(S(=O)(=O)N2CCCCN3[C@H](CO)[C@@H](c4ccc(-c5ccc(F)cc5)cc4)[C@H]3C2)c1,–
CC(C)NC(=O)N1CCCCN2[C@H](C1)[C@@H](c1ccc(C#C[C@@H](C)O)cc1)[C@@H]2CO,–
COc1cccc(-c2ccc([C@H]3[C@@H](C#N)N(C(=O)Cc4ccccc4)[C@@H]3CO)cc2)c1,-3.8
CO[C@@H]1CN(C)C(=O)c2ccc(NC(=O)c3ccccc3F)cc2OC[C@@H](C)N(C)C[C@@H]1C,–
SMILES,IDE exosite inh
O=C(NCC[C@H]1CC[C@@H](NC(=O)C2CCOCC2)[C@@H](CO)O1)c1cc(Cl)cc(Cl)c1,–
O=C(Nc1ccc2c(c1)OCO2)N1[C@@H]2CNC[C@H]1C2c1ccc(/C=C/c2ccccc2)cc1 (stereo not given in full),–
CC(=O)N1CC(=O)N2[C@H](CO)[C@H](c3ccc(C#Cc4cccnc4)cc3)[C@H]2C1,–
Cc1ccccc1-c1ccc([C@H]2[C@H]3CN(S(=O)(=O)c4cn(C)cn4)CCCCN3[C@H]2CO)cc1,-3.6
N#C[C@@H]1[C@H](c2ccc(C3=CCCC3)cc2)[C@@H](CO)N1C(=O)Cc1ccncc1,–
O=C(CN1CCOCC1)N1CCCCN2[C@@H](CO)[C@H](c3ccc(Br)cc3)[C@@H]2C1,–
O=C(Nc1ccccc1F)N1CC(=O)N2[C@H](CO)[C@H](c3ccc(C#Cc4ccc(F)cc4)cc3)[C@@H]2C1,–
CC(C)C#Cc1ccc([C@@H]2[C@@H](CO)N3C(=O)CN(C(=O)c4ccccn4)C[C@@H]23)cc1,–
